Common to all, as to experiment: NCI-60 one-dose screen, 48 h (100 = growth as untreated, 0 = no growth, -100 = all killed)
Holding throughout (conditions): 10 µM unless noted

Assay [1] relates to NCI-H23 lung.
The subject of assay [2] is NCI-H226 lung.
Assay [3] relates to NCI-H322M lung.
For assay [4], the system named is HOP-62 NSCLC.
Assay [5] concerns NCI-H460 lung.
Assay [6] has as its system NCI-H522 lung.
Assay [7] deals with A549/ATCC NSCLC.
The subject of assay [8] is 786-0 renal.
In assay [9] the test system is COLO 205 colon.
The subject of assay [10] is DU-145 prostate.
For assay [11], the system named is K-562 leukemia.
In assay [12] the test system is MALME-3M melanoma.
Assay [13] deals with MDA-MB-231 breast.
Assay [14] concerns RXF 393 renal.
The test system of assay [15] is SF-268 CNS.
Assay [16] concerns SF-295 CNS.
Assay [17] deals with SF-539 CNS.
The subject of assay [18] is UACC-257 melanoma.
Assay [19] concerns M14 melanoma.

This is part of a sample that, as a whole, favours compounds with a hit. Of some 83,000 tested, about 20% had one in any assay.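 Assay: single dose, 48 h. Readout: percent growth (0 = no net growth; negative = cell death). Active: <10.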 Values without a mark were called inactive. Active and inactive are the calls of the source.

With `COc1cc(/C=C/c2cc(/C=C/c3ccc(O)c(OC)c3)n(C(=O)c3ccccc3Br)n2)ccc1O`, the growth in assay [1] is 17.7%; in assay [2], 38.5%; in assay [3] it was 39.5%; in assay [4] it was 43.5%; in assay [5], 9.15% (active); in assay [6], 4.2% (active). For the same molecule, the growth in assay [7] was 41.7%; in assay [8], 9.91% (active); in assay [9], 23.9%; in assay [10], 28.9%; in assay [11], 3.62% (active); in assay [12] it was 23.4%. In addition, the growth was 39.7% in assay [13]; -3.83% (active) in assay [14]; 28% in assay [15]; -29.7% (active) in assay [16]; 4.02% (active) in [17]; 87.1% in [18]. For the same molecule, in [19], the growth is 5.42% (active).
As for `COc1ccc(-c2nc3ccccc3n3cccc23)cc1`, the growth in assay [1] was 86.1%; in [2], 94.7%; in assay [3], 96.6%; in assay [4] it was 116%; in assay [5], 112%; in assay [6], 101%. Further, the growth is 102% in assay [7]; 100% in assay [8]; 120% in [9]; 119% in assay [10]; 96.3% in assay [11]; 127% in [12]. The growth was 97.9% in [13]; 135% in [14]; 109% in assay [15]; 114% in assay [16]; 101% in assay [17]; 109% in [18]. Further, in assay [19], the growth is 100%.
`N/C(=N\OC(=O)c1ccccc1)C(Cc1ccccc1)C(=O)NOC(=O)c1ccccc1` (configuration not stated): the growth was 46.6% in assay [1]; 95.1% in assay [2]; 89% in assay [3]; 1.55% (active) in assay [4]; 5.54% (active) in [5]; -53.7% (active) in [6]. In addition, the growth in assay [7] was -60.3% (active); in [8], 48.7%; in [9] it was 69.3%; in [10], 16.2%; in assay [11], -6.89% (active); in [12], 59.2%. In addition, the growth is 70.7% in [13]; 53.4% in [14]; 1.91% (active) in assay [15]; -14.7% (active) in assay [16]; 13.6% in assay [17]; 88.8% in assay [18]. For the same molecule, in assay [19], the growth is 48.3%.
On to `COc1ccc(/C=C/c2nc3ccccc3c(=O)n2-c2ccc(C#Cc3ccc(C(C)(C)C)cc3)cc2C)c(OC)c1`, for which the growth in assay [1] is 94%; in assay [2] it was 87.3%; in assay [3] it was 101%; in [4] it was 112%; in [5] it was 85%; in [6], 70.2%. The growth in assay [7] is 91.2%; in [8], 101%; in assay [9], 97.9%; in assay [10] it was 109%; in [11], 63.9%; in assay [12], 94.8%. Besides, the growth was 89.5% in [13]; 113% in assay [14]; 96.9% in assay [15]; 101% in assay [16]; 97.1% in assay [17]; 72.8% in assay [18]. Besides, in assay [19], the growth is 96.8%.
With `COc1ccc2[nH]cc(C3(c4c[nH]c5ccc(OC)cc45)C(=O)Nc4ccc(F)cc43)c2c1`, the growth in assay [1] was 97%; in assay [2], 70%; in [3] it was 98.1%; in [4], 83.3%; in assay [5] it was 4.92% (active); in [6], 78.5%. In addition, the growth was 75.3% in assay [7]; 82.6% in assay [8]; 72.9% in assay [9]; 81.2% in assay [10]; -16.5% (active) in assay [11]; 80.1% in assay [12]. Further, the growth was 101% in assay [13]; 78.8% in [14]; 53.9% in [15]; 56.7% in assay [16]; 78.5% in assay [17]; 94% in [18]. In assay [19], the growth was 86.7%.
For `O=C(Nc1cccc(Cl)c1)Nc1ccccc1Cl`, the growth in assay [1] was 73.1%; in assay [2] it was 108%; in assay [3], 99.8%; in assay [4], 101%; in assay [5] it was 86%; in assay [6] it was 42.6%. Further, the growth is 80.8% in assay [7]; 82.1% in assay [8]; 121% in assay [9]; 95.8% in assay [10]; 61.3% in assay [11]; 92% in assay [12]. The growth was 73.8% in assay [13]; 117% in assay [14]; 91% in [15]; 80.7% in assay [16]; 104% in assay [17]; 86.8% in assay [18]. In [19], the growth was 106%.
As to `O=[N+]([O-])c1ccc(N/N=C/c2ccccc2O)nc1`, the growth in assay [1] was 33.9%; in assay [2], 83.3%; in [3], 39.6%; in assay [4], 32.7%; in [5] it was 15%; in assay [6], 9.71% (active). Besides, the growth in [7] is 31.4%; in [8], 21.8%; in [9], 14.6%; in assay [10], 48.7%; in [11], 21.9%; in assay [12], 78.5%. The growth in assay [13] is 52.3%; in assay [14], 38.1%; in assay [15], 40.1%; in [16], 35.2%; in [17], 42.9%; in [18], 32%. Further, in assay [19], the growth is 29.5%.
For `OC(COCc1ccccc1)COCc1ccccc1`, the growth in assay [1] was 110%; in [2], 106%; in assay [3], 112%; in assay [4] it was 106%; in assay [5] it was 112%; in [6], 100%. The growth in assay [7] was 99.9%; in [8] it was 108%; in assay [9] it was 110%; in assay [10], 122%; in [11], 99.3%; in assay [12], 105%. The growth in assay [13] is 108%; in assay [14], 119%; in [15], 115%; in assay [16], 108%; in [17] it was 110%; in [18] it was 97.9%. In addition, in [19], the growth was 103%.

The record behind these values is PubChem BioAssay (NCI).
